PubChem BioAssay (NCATS)
Results filed as inconclusive are left out. Active and inactive are the calls of the source. The call rests on the fitted dose curve; in most records, active means well fitted curve in the direction sought with a large enough effect; inconclusive means small, poorly fitted or top-dose-only effect, or another doubt; inactive means no such curve, though single readings can be large; an effect the other way counts as inactive or inconclusive.

Legend:
[1] = BET inhibitor-based combinations targeting novel dependencies in MECOM-rearranged (r) AML: SET-2 cell line (AID 2202231); conditions: SET-2 AML cells viability, CellTiter-Glo luminescence, 48 h; viability: hits give low values, concentration not given here; further: nearly all actives have a fitted effect of over 35% in size;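 on viability: plate controls were DMSO treated cells for no effect and wells without cells for full effect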
Outline: (§1)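 Here, 11-point titrations of each agent were applied to 500 seeded cells and incubated 48 hr; CellTiter-Glo signal, scaled against DMSO and empty wells, was integrated as AUC, then Z-scored within the individual line.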

[2] = BET inhibitor-based combinations targeting novel dependencies in MECOM-rearranged (r) AML: OCI-AML3 cell line (AID 2202232); conditions: Potency: OCI-AML3 viability; further: nearly all actives have a fitted effect of over 35% in size
Outline: as §1

[3] = BET inhibitor-based combinations targeting novel dependencies in MECOM-rearranged (r) AML: MV-4-11 cell line (AID 2202233); further: nearly all actives have a fitted effect of over 45% in size
Outline: (§2)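 Normalized to DMSO and empty-well controls, the luminescence data from CellTiter-Glo after 48 hr drug exposure were fitted across 11 concentrations. Reported metrics are area under the dose-response curve and its Z-transformed form.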

[4] = BET inhibitor-based combinations targeting novel dependencies in MECOM-rearranged (r) AML: UCSD-AML1 cell line (AID 2202235); further: nearly all actives have a fitted effect of over 40% in size
Outline: as §2

[5] = BET inhibitor-based combinations targeting novel dependencies in MECOM-rearranged (r) AML: AML-191 cell line (AID 2202236; further: nearly all actives have a fitted effect of over 35% in size)
Outline: as §1

[6] = BET inhibitor-based combinations targeting novel dependencies in MECOM-rearranged (r) AML: AML-194 cell line (AID 2202237; further: nearly all actives have a fitted effect of over 40% in size)
Outline: as §1
Potency means the concentration at half of the fitted maximal effect.

CN(C(=O)c1c(O)c2ccccc2n(C)c1=O)c1ccccc1
viability [1]: 76.1% (inactive) | Potency [2]: inactive | Potency [3]: inactive | Potency [4]: inactive | Potency [5]: inactive | Potency [6]: inactive

Cc1ccc(C(=O)N(CCCN)[C@@H](c2nc3cc(Cl)ccc3c(=O)n2Cc2ccccc2)C(C)C)cc1
Potency [1]: 105 nM (active) | Potency [2]: 0.0295 µM (active) | Potency [3]: 41.7 nM (active) | Potency [4]: 26.3 nM (active) | Potency [5]: 41.7 nM (active) | Potency [6]: 46.8 nM (active)

CCNCCS(=O)(=O)NC[C@@]1(c2ccccc2)SC(NC(=O)C(C)(C)C)=NN1C(=O)C(C)(C)C
Potency [1]: 118 nM (active) | Potency [2]: 0.0042 µM (active) | Potency [3]: 4.2 nM (active) | Potency [4]: 4.7 nM (active) | Potency [5]: 20.9 nM (active)

CCCCc1ccc2nc(NC(=O)OC)[nH]c2c1
Potency [1]: 263 nM (active) | Potency [2]: 0.148 µM (active) | Potency [3]: 186 nM (active) | Potency [4]: 118 nM (active) | Potency [5]: 118 nM (active) | Potency [6]: 105 nM (active)

O=c1[nH]c(=O)n([C@H]2C[C@H](O)[C@@H](CO)O2)cc1C(F)(F)F
Potency [1]: 5900 nM (active) | Potency [2]: 1.66 µM (active) | Potency [3]: 1050 nM (active) | Potency [4]: 1480 nM (active) | Potency [5]: 1320 nM (active) | Potency [6]: 4680 nM (active)

Cc1ccc(S(=O)(=O)Nc2cc(-c3ccc(C#N)s3)ccc2C)cc1
Potency [1]: 74.2 nM (active) | Potency [2]: 0.0934 µM (active) | Potency [3]: 105 nM (active) | Potency [4]: 66.1 nM (active) | Potency [5]: 74.2 nM (active) | Potency [6]: 83.3 nM (active)

Cc1c(C(=O)Nc2ccc(Oc3ccnc4[nH]cc(-c5ccccc5)c34)c(F)c2)c(=O)n(-c2ccc(F)cc2)n1C
viability [1]: 96.3% (inactive) | Potency [2]: 20.9 µM (active) | Potency [3]: 74.2 nM (active) | Potency [5]: 590 nM (active) | Potency [6]: 1660 nM (active)

O=C(O)CNC(=O)c1ncc(-c2cccc(Cl)c2)cc1O
viability [1]: 110% (inactive) | Potency [2]: 6.61 µM (active) | Potency [3]: inactive | Potency [4]: inactive | Potency [6]: inactive

C[C@H]1CNCCCN1S(=O)(=O)c1cccc2cncc(F)c12
viability [1]: 113% (inactive) | Potency [2]: inactive | Potency [3]: inactive | Potency [4]: inactive | Potency [5]: inactive | Potency [6]: inactive

C=C1C(=O)OC2/C=C(/C)CC/C=C(/C)CCC12 (centres undefined)
Potency [1]: 20900 nM (active) | Potency [2]: 18.6 µM (active) | Potency [3]: 14800 nM (active) | Potency [4]: 26300 nM (active) | Potency [5]: 26300 nM (active)

COc1ccc(C(=O)N2CCN(c3ccc4c(c3)CCC(=O)N4)CC2)cc1OC
viability [1]: 105% (inactive) | Potency [2]: inactive | Potency [3]: inactive | Potency [4]: inactive | Potency [5]: inactive | Potency [6]: inactive

CCCC[C@@H](C=O)NC(=O)[C@H](CC(C)C)NC(=O)OCc1ccccc1
Potency [1]: 18600 nM (active) | Potency [2]: 13.2 µM (active) | Potency [3]: 18600 nM (active) | Potency [4]: inactive | Potency [6]: inactive

CN(C)C(N)=NC(=N)N
viability [1]: 120% (inactive) | Potency [2]: inactive | Potency [3]: inactive | Potency [5]: inactive | Potency [6]: inactive

Cn1c(NCCN(CCO)CCCc2ccc([N+](=O)[O-])cc2)cc(=O)n(C)c1=O
viability [1]: 114% (inactive) | Potency [2]: inactive | Potency [3]: inactive | Potency [5]: inactive

COc1cc2ncn(-c3cc(OCc4ccccc4C(F)(F)F)c(C(N)=O)s3)c2cc1OC
Potency [1]: 1860 nM (active) | Potency [2]: 1.18 µM (active) | Potency [3]: 2090 nM (active) | Potency [4]: 2350 nM (active) | Potency [5]: 1480 nM (active) | Potency [6]: 1050 nM (active)

CC(C)n1c(=O)cc(N[C@@H](C)c2ccccc2)[nH]c1=O
viability [1]: 110% (inactive) | Potency [2]: inactive | Potency [3]: 14800 nM (active) | Potency [4]: inactive | Potency [5]: inactive

CCC[C@H](Nc1nc(-c2ccc(NC(=O)NCC)c(OC)c2)ncc1C)c1cccnc1
Potency [1]: 118 nM (active) | Potency [2]: 0.105 µM (active) | Potency [3]: 52.5 nM (active) | Potency [4]: 132 nM (active) | Potency [5]: 105 nM (active) | Potency [6]: 105 nM (active)

CN1CCN(c2ccc3nc(-c4cc(C(C)(C)C)c(OCCCC(=O)NCCCN=[N+]=[N-])c(C(C)(C)C)c4)[nH]c3c2)CC1
Potency [1]: 10500 nM (active) | Potency [2]: 10.5 µM (active) | Potency [3]: 7420 nM (active) | Potency [5]: 9340 nM (active) | Potency [6]: 8330 nM (active)

CN(C)C[C@@H]1CCn2cc(c3ccccc32)C2=C(C(=O)NC2=O)c2cn(c3ccccc23)CCO1
Potency [1]: 8330 nM (active) | Potency [2]: 20.9 µM (active) | Potency [3]: 417 nM (active) | Potency [5]: 7420 nM (active) | Potency [6]: 5900 nM (active)

CC(C)(C)c1[nH]cnc1/C=c1\[nH]c(=O)/c(=C/c2ccccc2)[nH]c1=O
Potency [1]: 83.3 nM (active) | Potency [2]: 0.0742 µM (active) | Potency [3]: 83.3 nM (active) | Potency [4]: 59 nM (active) | Potency [5]: 59 nM (active) | Potency [6]: 74.2 nM (active)

NC[C@H]1O[C@H](O[C@H]2[C@H](O)[C@@H](O[C@H]3O[C@H](CO)[C@@H](O)[C@H](N)[C@H]3O)[C@H](N)C[C@@H]2N)[C@H](N)C[C@@H]1O
viability [1]: 115% (inactive) | Potency [2]: inactive | Potency [3]: inactive | Potency [4]: inactive | Potency [5]: inactive
